# Active and inactive are the calls of the source. No rule for the calls is given here.
# Molecular target: Estrogen receptor (Homo sapiens) (UniProt P03372)
# Assay: ERalpha ligand binders by competition, primary screen, cell-based, Cos7 ERalpha-GFP, flow cytometry (AID 1211);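 also: 0% = DMSO vehicle wells and 100% = no E2-Alexa633 signal left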
# Settings: fluorescent ligand competition, stronger effect = higher value
# Estrogen receptor (Homo sapiens), sequence (P03372 whole entry, looked up): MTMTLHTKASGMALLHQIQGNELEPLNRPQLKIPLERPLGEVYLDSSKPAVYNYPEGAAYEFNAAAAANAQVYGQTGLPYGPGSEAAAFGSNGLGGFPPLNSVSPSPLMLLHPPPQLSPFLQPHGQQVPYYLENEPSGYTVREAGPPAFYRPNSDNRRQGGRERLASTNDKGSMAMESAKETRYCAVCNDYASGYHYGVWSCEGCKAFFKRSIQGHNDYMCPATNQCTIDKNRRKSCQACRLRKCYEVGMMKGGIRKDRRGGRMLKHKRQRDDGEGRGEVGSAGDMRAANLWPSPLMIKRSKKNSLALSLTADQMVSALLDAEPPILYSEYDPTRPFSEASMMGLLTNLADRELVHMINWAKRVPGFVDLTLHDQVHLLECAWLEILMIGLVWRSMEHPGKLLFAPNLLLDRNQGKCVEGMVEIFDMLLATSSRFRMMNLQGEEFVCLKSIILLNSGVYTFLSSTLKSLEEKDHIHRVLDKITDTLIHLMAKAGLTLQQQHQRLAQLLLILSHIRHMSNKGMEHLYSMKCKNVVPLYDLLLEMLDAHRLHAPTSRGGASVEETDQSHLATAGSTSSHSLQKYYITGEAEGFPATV
SMILES,inhibition of ligand binding (at 10 µM),"inhibition of ligand binding (binding inhibition, at 0.1 µM)"
COc1ccc(N2Cc3cccc(C(=O)O)c3C2=O)cc1,26% (inactive),44%
Cc1cc2oc(=O)cc(COC(=O)c3n[nH]c4ccccc34)c2cc1C,53% (inactive),20%
O=Cc1cn(-c2ccccc2)nc1-c1cc2c(ccc3ccccc32)oc1=O,40% (inactive),55%
NNc1nc2sc3c(c2c(=O)[nH]1)CCc1ccccc1-3,55% (inactive),28%
Cc1nc2cc(-c3ccsc3-n3c(C)ccc3C)[nH]n2c(=O)c1Cl,30% (inactive),54%
Cn1ccnc1SCC(=O)Nc1ccc2nc(SCC(=O)NC3CC3)sc2c1,30% (active),78%
Cc1ccc(-n2nnnc2SCC(=O)Nc2ccc3c(c2)COC3=O)cc1C,27% (inactive),9%
O=c1cc(-c2ccco2)oc2c1ccc1ccccc12,48% (inactive),4%
C[C@]12CC[C@@H]3c4ccc(O)cc4C(=O)C[C@H]3[C@@H]1CC[C@@H]2O,78% (active),88%
Cc1cc(-c2nnc3sc(-c4ccc(Cl)cc4Cl)nn23)n[nH]1,27% (inactive),53%
Cc1ccc2[nH]c(=O)c(-c3nc4ccccn4c3NCc3ccco3)cc2c1,23% (inactive),16%
O=C(c1cccs1)N1N=C(c2ccc(O)cc2)CC1c1ccccc1 (configuration not stated),58% (inactive),17%
COc1ccc(NC(=O)C(NC(=O)c2ccc(=O)[nH]c2)c2ccc(C)cc2)cc1 (configuration not stated),4% (inactive),13%
COc1cc(NC(=O)c2cccs2)c(C(=O)OCC(=O)NCc2ccco2)cc1OC,22% (inactive),20%
Cn1nnnc1SCC(=O)Nc1nc(-c2ccccc2)c(-c2ccccc2)o1,45% (inactive),7%
CCOC(=O)C1CCCN(C(=O)c2cc3ncc(Br)cn3n2)C1 (configuration not stated),3% (inactive),41%
O=C(c1cccc(F)c1)N1CCN(C(=O)c2cc3ncc(Br)cn3n2)CC1,35% (inactive),50%
O=C(c1cc2ncc(Br)cn2n1)N1CCN(C(=O)c2ccco2)CC1,2% (inactive),15%
CCc1ccc(-c2nn(-c3ccccc3)cc2CSC(=N)N)cc1,22% (inactive),45%
O=C(OC1CCCCC1)c1ccc2c(c1)C1C=CCC1C(C(=O)O)N2 (configuration not stated),42% (inactive),14%
COC(=O)c1[nH]c2ccc(C)cc2c1NC(=O)CN1CCCc2ccccc21,49% (inactive),9%
CN(/N=C/c1cccnc1)c1cnn(-c2ccc(F)c(Cl)c2)c(=O)c1Cl,24% (inactive),15%

SMILES,inhibition of ligand binding (at 10 µM),"inhibition of ligand binding (binding inhibition, at 0.1 µM)"
COc1ccc(N=C2NC(=O)S/C2=C\c2ccc(N(C)C)cc2)cc1,39% (inactive),8%
COc1ccc2c(c1OC)C(=O)N1N=C(c3ccc(O)cc3)CC21 (configuration not stated),0% (inactive),30%
Nc1ccc2nc(-c3cc(Cl)c(N)c(Cl)c3)[nH]c2c1,18% (inactive),6%
c1ccc(Cc2nnc3sc(-c4ccco4)nn23)cc1,34% (inactive),12%
Cc1c(N=Cc2ccc(O)c(Br)c2)cccc1[N+](=O)[O-],0% (inactive),23%
O=C(c1cc2ncc(Br)cn2n1)N1CCOCC1,54% (inactive),25%
O=C(COC(=O)CC1CCCC1)Nc1cc2c(cc1Cl)C(=O)c1ccccc1C2=O,37% (inactive),24%
COc1ccc(-c2nc3ccc([N+](=O)[O-])cc3o2)cc1,28% (inactive),52%
CCSc1nnc(NC(=O)C2Cc3ccccc3CN2C(=O)c2ccco2)s1 (configuration not stated),26% (inactive),44%
CCCCn1c(NC(=O)CC)c(C#N)c2nc3ccccc3nc21,35% (inactive),40%
O=C(CSc1nc2c(cnn2-c2ccccc2)c(=O)[nH]1)c1ccc(Cl)cc1,18% (inactive),1%
COc1ccccc1-c1nnc2n1N=C(c1ccc(O)c(O)c1)CS2,46% (inactive),10%
O=C(O)c1cc(-c2ccco2)nc2ccccc12,57% (inactive),21%
CC(C)(C)OC(=O)N1CCN(c2ccc(NC(=O)Cn3nnc(-c4ccccc4)n3)cc2)CC1,37% (inactive),24%
COc1cc(-c2nc3ccc4ccccc4c3c3c2CCC3)cc(OC)c1O,0% (inactive),30%
COc1ccc(C2CC(c3cccs3)=NN2c2ccc(C=O)cc2)cc1 (configuration not stated),58% (inactive),38%
Cc1ccc(S(=O)(=O)NCCn2c(C)cc3ccccc32)cc1,49% (inactive),17%
COc1ccc(NC(=O)CN(c2ccccc2)S(=O)(=O)N(C)C)cc1OC,16% (inactive),16%
C=CCn1c(COc2cccc(C)c2)nnc1SCC(=O)NC(=O)NCc1ccco1,9% (inactive),31%
O=C(OCC(=O)N1CCN(C(=O)c2ccco2)CC1)c1cc(-c2ccco2)nc2ccccc12,34% (active),77%
CCN1CCN(Cc2c(O)c(Cl)cc3c(C)cc(=O)oc23)CC1,31% (inactive),28%
O=C(CSc1nnc(Nc2ccccc2F)s1)NCc1ccco1,3% (inactive),3%

SMILES,inhibition of ligand binding (at 10 µM),"inhibition of ligand binding (binding inhibition, at 0.1 µM)"
O=c1cc(CSc2nnc(-c3cccs3)n2Cc2ccccc2)nc2sc3ccccc3n12,49% (inactive),28%
Cc1ccc(NC(=O)CSc2nc3ccccc3c3nc4ccccc4n23)cc1,60% (inactive),27%
COc1ccccc1C(=O)Nc1nc(-c2cccs2)c(NC(C)=O)s1,29% (inactive),25%
O=C(CSc1nnc(SCC(=O)c2ccco2)s1)c1ccco1,14% (inactive),28%
O=C(Nc1ccc2nn(-c3ccccc3)nc2c1)c1ccc2c(c1)OCO2,15% (inactive),44%
CC1CCc2c(sc(NC(=O)c3ccc(Cn4cc([N+](=O)[O-])cn4)o3)c2C#N)C1 (configuration not stated),44% (inactive),39%
Cc1ccc2[nH]c(=O)c(C3C(C#N)=C(N)Oc4c3ccc3cccnc43)cc2c1 (configuration not stated),27% (inactive),26%
Cc1ccc(-c2csc(NC(=O)c3ccno3)n2)cc1,60% (inactive),29%
O=C1Nc2ccccc2SC(c2ccccc2)C1O (configuration not stated),26% (inactive),46%
Cc1cc(=O)oc2c(CN3CCC(C)CC3)c(O)c(Cl)cc12,10% (inactive),6%
c1ccc(-c2nnc3sc(Cc4cccs4)nn23)cc1,28% (inactive),13%
CN(C)c1ccc(N=Cc2ccco2)cc1,37% (inactive),23%
O=C(Nc1ccccc1[N+](=O)[O-])C1=C(O)CCn2c1nc1ccccc12,20% (inactive),37%
COc1ccc2cc3c(N)nn(C(=O)Cc4ccc(Cl)cc4)c3nc2c1,18% (inactive),16%
O=C(Nc1ccccc1N1CCOCC1)c1cc(-c2ccco2)nc2ccccc12,15% (inactive),22%
CC(=O)Nc1ccc(N=Cc2nc(-c3ccc(C)cc3)oc2O)cc1,29% (inactive),60%
Cc1ccc(-c2n[nH]c(=S)n2/N=C/C=C/c2ccccc2[N+](=O)[O-])cc1,1% (inactive),14%
CN=c1scc(C)n1/N=C/c1ccc(O)cc1O,0% (inactive),3%
O=C(c1cc2c(s1)CCC2)N1CCN(c2ccccc2)CC1,16% (active),70%
CCc1ccc2[nH]c(=O)c(CN(Cc3ccc4c(c3)OCO4)C(=O)c3ccco3)cc2c1,0% (inactive),62%
Nc1ccc(/C=C/C(=O)c2ccco2)cc1,9% (inactive),11%
Nc1ccc2nc(-c3ccc(N)c(Cl)c3)[nH]c2c1,31% (inactive),12%

SMILES,inhibition of ligand binding (at 10 µM),"inhibition of ligand binding (binding inhibition, at 0.1 µM)"
Cc1ccc(-c2nn(-c3ccccc3)cc2CSC(=N)N)cc1,26% (inactive),39%
Nc1ccc2nc(-c3cccnc3)[nH]c2c1,44% (inactive),26%
O=C(Cc1cccs1)Nc1nnc(Cc2ccccc2)s1,33% (inactive),31%
CSc1ccccc1NC(=O)c1noc2c1CCC2,56% (inactive),26%
Cc1cc(Cl)ccc1OCC(=O)OC(C)C(=O)N(C)C (configuration not stated),30% (inactive),53%
C/C(N)=C(/C#N)C(=O)CSc1nnc(-c2ccc(OC(F)F)cc2)o1,20% (inactive),24%
O=C(Nc1nc(-c2nc3ccccc3s2)cs1)C1COc2ccccc2O1 (configuration not stated),33% (inactive),11%
Nc1ncnc2c1ncn2C1CCC(CO)C(O)C1 (configuration not stated),0% (inactive),10%
Nc1ccc(-c2cc(-c3ccc(N)cc3)nc(-c3ccccc3)n2)cc1,51% (inactive),12%
COc1cc(/C=C2\OC(=O)c3c(OC)cccc32)ccc1O,24% (inactive),28%
COc1ccc2c(c1)c(=O)oc1cc(OCC(=O)N3CCC(C)CC3)ccc12,0% (inactive),26%
Cc1ccc(-c2nnc(-c3ccc(NC(=O)c4ccco4)cc3)o2)cc1,0% (inactive),8%
CCOc1ccccc1-n1nnnc1SCC(=O)NC(=O)NCc1ccco1,5% (inactive),5%
O=C1C=CC(O)(c2cc(=O)c3c(O)cc(O)cc3o2)C=C1,38% (inactive),42%
Oc1ccc(N=Cc2ccc(O)c(O)c2)cc1,0% (inactive),41%
COC(=O)c1ccc(CC(=O)c2c(C)cc(O)cc2O)o1,34% (inactive),43%
CN(C)C(=O)c1ccc2c(c1)C1C3CCC(C3)C1C(c1ccccc1)N2 (configuration not stated),0% (inactive),24%
COc1ccc(OC)c(/C=N/c2oc(-c3ccco3)c(-c3ccco3)c2C#N)c1,25% (inactive),19%
O=c1c(OC2OC(CO)C(O)C(O)C2O)c(-c2ccc(O)c(O)c2)oc2cc(O)cc(O)c12 (configuration not stated),39% (inactive),33%
O=C(CSc1nc2scc(-c3ccco3)c2c(=O)n1-c1ccccc1)NCC1CCCO1 (configuration not stated),0% (inactive),21%
